Results as given in PubChem BioAssay AID1159580 (chemical genetic matrix, 2015).
Where “and” joins values, the source holds several entries; their conditions need not be identical. Identical values can stand only once. In all, about 5,500 compounds went through this assay and about 2,000 (36%) were called active. About 18% were inconclusive and are not listed. No stated cut-off is given here; in the data, active means normalized growth mostly below about 0.91 (no sharp cut-off); inconclusive means no clear call, values can overlap the other calls; inactive means mostly above about 0.92. The list shows a part of the results.

Test: chemical genetic growth profiling, strain panel (AID 1159580);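 further: tested at 20 µM; growth read once vehicle control cultures reached saturation at 30 °C; 1 = growth at the plate median or of vehicle wells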
Details: growth OD
[1] = S. cerevisiae deletion strains, locus YBR229C, strain ROT2, stronger effect = lower value
[2] = S. cerevisiae deletion strains, locus YCL061C, strain MRC1, stronger effect = lower value
[3] = S. cerevisiae deletion strains, locus YDL101C, strain DUN1, stronger effect = lower value
[4] = S. cerevisiae deletion strains, locus YDL134C, strain PPH21, stronger effect = lower value
[5] = S. cerevisiae deletion strains, locus YDR150W, strain NUM1, stronger effect = lower value
[6] = S. cerevisiae deletion strains, locus YEL061C, strain CIN8, stronger effect = lower value
[7] = S. cerevisiae deletion strains, locus YGR078C, strain PAC10, stronger effect = lower value
[8] = S. cerevisiae deletion strains, locus YHR030C, strain SLT2, stronger effect = lower value
[9] = S. cerevisiae deletion strains, locus YHR087W, strain rtc3, stronger effect = lower value
[10] = S. cerevisiae deletion strains, locus YJR043C, strain POL32, stronger effect = lower value
[11] = S. cerevisiae deletion strains, locus YJR075W, strain HOC1, stronger effect = lower value
[12] = S. cerevisiae deletion strains, locus YLR039C, strain RIC1, stronger effect = lower value
[13] = S. cerevisiae deletion strains, locus YLR058C, strain SHM2 (second series), stronger effect = lower value
[14] = S. cerevisiae deletion strains, locus YLR085C, strain ARP6, stronger effect = lower value
[15] = S. cerevisiae deletion strains, locus YLR262C, strain YPT6, stronger effect = lower value
[16] = S. cerevisiae deletion strains, locus YML094W, strain GIM5, stronger effect = lower value
[17] = S. cerevisiae deletion strains, locus YMR219W, strain ESC1, stronger effect = lower value
[18] = S. cerevisiae deletion strains, locus YMR263W, strain SAP30, stronger effect = lower value
[19] = S. cerevisiae deletion strains, locus YMR307W, strain GAS1, stronger effect = lower value
[20] = S. cerevisiae deletion strains, locus YNL153C, strain GIM3, stronger effect = lower value
[21] = S. cerevisiae deletion strains, locus YNL298W, strain CLA4 (second series), stronger effect = lower value
[22] = S. cerevisiae deletion strains, locus YNL322C, strain KRE1, stronger effect = lower value
[23] = S. cerevisiae deletion strains, locus YNR030W, strain Alg12, stronger effect = lower value
[24] = S. cerevisiae deletion strains, locus YPL055C, strain LGE1, stronger effect = lower value
[25] = S. cerevisiae deletion strains, locus YPL241C, strain CIN2, stronger effect = lower value
[26] = S. cerevisiae deletion strains, locus YPR135W, strain CTF4, stronger effect = lower value

Measured: normalized growth

COc1ccc(-c2c(C(=O)O)sc(SC)c2C#N)cc1
inactive: S. cerevisiae deletion strains, locus YAL013W, strain DEP1, stronger effect = lower value 0.996 | [1] 0.998 | [2] 0.989 | [3] 1.01 | [4] 1.01 | [5] 1.07 | [6] 1.01 | [7] 1.01 | S. cerevisiae deletion strains, locus YGR229C, strain SMI1, stronger effect = lower value 1 | [8] 1.01 | [9] 0.997 | [10] 0.981 | [11] 1.01 | S. cerevisiae deletion strains, locus YKL190W, strain CNB1, stronger effect = lower value 1.01 | [12] 1.03 | [13] 0.994 | [14] 1.05 | [15] 1.04 | [16] 1.02 | [17] 1 | [18] 1.04 | [19] 1.06 | [20] 0.992 | [21] 1 | [22] 1 | [23] 1.01 | [24] 1.1 | [25] 1.01 | [26] 0.964

CSc1sc(-c2ccn[nH]2)c(-c2ccccc2)c1C#N
0.599 (active) and 1.06 (inactive): [8]
active: [4] 0.732 | [6] 0.827 | [14] 0.437 | S. cerevisiae deletion strains, locus YLR113W, strain HOG1, stronger effect = lower value 0.861 | [16] 0.789 | [19] 0.508 | [21] 0.735 | [23] 0.753 | [25] 0.758 | S. cerevisiae strains, strain wild type, stronger effect = lower value 0.911
inactive: S. cerevisiae deletion strains, locus YAR019C, strain CDC15, stronger effect = lower value 0.982 | S. cerevisiae deletion strains, locus YBL105C, strain PKC1, stronger effect = lower value 0.981 | S. cerevisiae deletion strains, locus YBR135W, strain CKS1, stronger effect = lower value 0.975 | S. cerevisiae deletion strains, locus YBR136W, strain MEC1, stronger effect = lower value 0.975 | S. cerevisiae deletion strains, locus YBR160W, strain CDC28, stronger effect = lower value 0.992 | [1] 0.941 | [2] 0.981 | S. cerevisiae deletion strains, locus YDL017W, strain CDC7, stronger effect = lower value 0.994 | S. cerevisiae deletion strains, locus YDL028C, strain MPS1, stronger effect = lower value 0.983 | [3] 0.968 and 0.962 | S. cerevisiae deletion strains, locus YDL108W, strain KIN28, stronger effect = lower value 0.977 | S. cerevisiae deletion strains, locus YDL132W, strain cdc53, stronger effect = lower value 0.972 | S. cerevisiae deletion strains, locus YDL214C, strain PRR2, stronger effect = lower value 0.997 | S. cerevisiae deletion strains, locus YDR052C, strain DBF4, stronger effect = lower value 0.989 | S. cerevisiae deletion strains, locus YDR054C, strain cdc34, stronger effect = lower value 0.988 | [5] 0.974 | S. cerevisiae deletion strains, locus YDR226W, strain ADK1, stronger effect = lower value 0.976 | S. cerevisiae deletion strains, locus YDR477W, strain SNF1, stronger effect = lower value 0.984 | S. cerevisiae deletion strains, locus YER123W, strain YCK3, stronger effect = lower value 0.976 | S. cerevisiae deletion strains, locus YER133W, strain GLC7, stronger effect = lower value 0.987 | S. cerevisiae deletion strains, locus YFL009W, strain cdc4, stronger effect = lower value 0.97 | S. cerevisiae deletion strains, locus YFL029C, strain CAK1, stronger effect = lower value 0.975 | S. cerevisiae deletion strains, locus YFR003C, strain YPI1, stronger effect = lower value 0.976 | S. cerevisiae deletion strains, locus YFR019W, strain FAB1, stronger effect = lower value 0.973 | S. cerevisiae deletion strains, locus YFR028C, strain CDC14, stronger effect = lower value 0.974 | S. cerevisiae deletion strains, locus YGR040W, strain KSS1, stronger effect = lower value 0.998 | S. cerevisiae deletion strains, locus YGR052W, strain FMP48, stronger effect = lower value 0.998 | [7] 0.941 | S. cerevisiae deletion strains, locus YGR092W, strain DBF2, stronger effect = lower value 1 | S. cerevisiae deletion strains, locus YHR079C, strain IRE1, stronger effect = lower value 1.09 | S. cerevisiae deletion strains, locus YHR082C, strain KSP1, stronger effect = lower value 1.03 | [9] 0.914 | S. cerevisiae deletion strains, locus YHR205W, strain SCH9, stronger effect = lower value 0.997 | S. cerevisiae deletion strains, locus YIL147C, strain SLN1, stronger effect = lower value 0.979 | S. cerevisiae deletion strains, locus YJL095W, strain BCK1, stronger effect = lower value 0.974 | S. cerevisiae deletion strains, locus YJL128C, strain PBS2, stronger effect = lower value 0.957 | S. cerevisiae deletion strains, locus YJL157C, strain FAR1, stronger effect = lower value 0.986 | S. cerevisiae deletion strains, locus YJR016C, strain ILV3, stronger effect = lower value 0.978 | [10] 0.969 | S. cerevisiae deletion strains, locus YJR066W, strain TOR1 (second series), stronger effect = lower value 0.92 | S. cerevisiae deletion strains, locus YJR066W, strain TOR1, stronger effect = lower value 1.04 | [11] 0.944 | S. cerevisiae deletion strains, locus YKL048C, strain ELM1, stronger effect = lower value 0.984 | S. cerevisiae deletion strains, locus YKL067W, strain YNK1, stronger effect = lower value 0.992 | S. cerevisiae deletion strains, locus YKL101W, strain HSL1, stronger effect = lower value 0.976 | S. cerevisiae deletion strains, locus YKL193C, strain SDS22, stronger effect = lower value 0.983 | S. cerevisiae deletion strains, locus YKL203C, strain TOR2, stronger effect = lower value 1.04 | [12] 0.846 | [13] 0.975 | S. cerevisiae deletion strains, locus YLR133W, strain CKI1, stronger effect = lower value 0.968 | [15] 0.991 | S. cerevisiae deletion strains, locus YLR403W, strain SFP1, stronger effect = lower value 0.982 | S. cerevisiae deletion strains, locus YML070W, strain DAK1, stronger effect = lower value 0.984 | S. cerevisiae deletion strains, locus YMR001C, strain CDC5, stronger effect = lower value 0.993 | S. cerevisiae deletion strains, locus YMR205C, strain PFK2 (second series), stronger effect = lower value 0.97 | [17] 0.955 | [18] 0.939 | S. cerevisiae deletion strains, locus YMR277W, strain FCP1, stronger effect = lower value 0.984 | S. cerevisiae deletion strains, locus YNL006W, strain LST8, stronger effect = lower value 1 | S. cerevisiae deletion strains, locus YNL020C, strain ARK1, stronger effect = lower value 0.996 | [20] 0.979 | S. cerevisiae deletion strains, locus YNL161W, strain CBK1, stronger effect = lower value 0.991 | S. cerevisiae deletion strains, locus YNL183C, strain NPR1, stronger effect = lower value 1 | S. cerevisiae deletion strains, locus YNL207W, strain RIO2, stronger effect = lower value 0.96 | S. cerevisiae deletion strains, locus YNL222W, strain SSU72, stronger effect = lower value 0.977 | S. cerevisiae deletion strains, locus YNL307C, strain MCK1 (second series), stronger effect = lower value 1.01 | [22] 0.965 | S. cerevisiae deletion strains, locus YOL078W, strain AVO1, stronger effect = lower value 0.981 | S. cerevisiae deletion strains, locus YOL136C, strain PFK27, stronger effect = lower value 0.956 | S. cerevisiae deletion strains, locus YOR061W, strain CKA2, stronger effect = lower value 0.986 | S. cerevisiae deletion strains, locus YOR119C, strain RIO1, stronger effect = lower value 1.02 | S. cerevisiae deletion strains, locus YOR231W, strain MKK1, stronger effect = lower value 0.965 | S. cerevisiae deletion strains, locus YOR329C, strain SCD5, stronger effect = lower value 0.995 | S. cerevisiae deletion strains, locus YPL031C, strain PHO85, stronger effect = lower value 0.989 | [24] 0.875 | S. cerevisiae deletion strains, locus YPL153C, strain RAD53, stronger effect = lower value 0.971 | S. cerevisiae deletion strains, locus YPL204W, strain HRR25, stronger effect = lower value 0.958 | S. cerevisiae deletion strains, locus YPL209C, strain IPL1, stronger effect = lower value 0.978 | S. cerevisiae deletion strains, locus YPL256C, strain CLN2, stronger effect = lower value 1.04 | S. cerevisiae deletion strains, locus YPR025C, strain CCL1, stronger effect = lower value 0.989 | S. cerevisiae deletion strains, locus YPR106W, strain ISR1, stronger effect = lower value 0.986 | S. cerevisiae deletion strains, locus YPR111W, strain DBF20, stronger effect = lower value 0.954 | [26] 0.69 | S. cerevisiae deletion strains, strain NNK1, stronger effect = lower value 0.966 | S. cerevisiae deletion strains, strain TSCII, stronger effect = lower value 0.984
